An excerpt weighted towards active compounds, which were near 0.85% of everything screened.
RECQ1 inh = qHTS Assay for Inhibitors of RecQ-Like Dna Helicase 1 (RECQ1) | AID 2549, 2010 | ATP-dependent DNA helicase Q1 (Homo sapiens), P46063 | RECQ1 DNA unwinding, red fluorescence kinetic read | Potency, µM (titrated, usually from 57.3 µM), without a hit: at the top dose activity, negative = inhibition, actives largely listed as inhibitors | actives 0.54% (n = 240,000);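 also: plate controls were vehicle for no effect and no enzyme for full effect; nearly all actives have a fitted effect of over 30% in size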
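50 nM RECQ1T1 preincubated 15 min with compound in Tris pH 8.0 buffer with MgCl2, DTT, Tween-20 and 2.5 ug/ml poly(dI-dC); started with 200 nM TAMRA/BHQ-2 forked duplex and 2 mM ATP. Unwinding read as fluorescence (525/598 nm), two reads 2 h apart.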
BLM inh = qHTS Assay for Inhibitors of Bloom's syndrome helicase (BLM) | recombinant BLM DNA unwinding, fluorescence dequenching | RecQ-like DNA helicase BLM (Homo sapiens), P54132 | AID 2528, 2010 | Potency, µM (series often up to 56.1 µM), for the others: at the top dose activity change, negative = inhibition, most hits filed as inhibitors | actives 0.2% (n = 350,000);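 also: plate controls were vehicle for no effect and no enzyme for full effect; nearly all actives have a fitted effect of over 35% in size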
APEX1 inh = qHTS Assay for Inhibitors of the Human Apurinic/apyrimidinic Endonuclease 1 (APE1); DNA repair nuclease/redox regulator APEX1 (Homo sapiens), P27695; recombinant APE1, TAMRA/BHQ-2 abasic DNA cleavage fluorescence; Potency, µM (top dose mostly 65.8 µM), for the others: at the top dose activity change, negative = inhibition, hits mostly inhibitors; actives 0.35% (n = 350,000); AID 2517, 2012;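 also: plate controls were vehicle for no effect and reference inhibitor for full effect; nearly all actives have a fitted effect of over 55% in size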
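Enzyme (0.75 nM final) and test compound are incubated 15 min at room temperature before adding 50 nM quenched THF abasic-site duplex. Cleavage dequenches TAMRA, followed at 525/598 nm over three reads one minute apart.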
GLS inh = qHTS for Inhibitors of Glutaminase (GLS). GLS enzymatic activity, qHTS titration. Potency, µM (series often up to 45.5 µM), for inactives: at the top dose activity change, negative = inhibition, hits mostly inhibitors. actives 0.21% (n = 410,000). Glutaminase kidney isoform, mitochondrial (Homo sapiens), O94925
Target sequence (O94925 whole entry, looked up, canonical isoform): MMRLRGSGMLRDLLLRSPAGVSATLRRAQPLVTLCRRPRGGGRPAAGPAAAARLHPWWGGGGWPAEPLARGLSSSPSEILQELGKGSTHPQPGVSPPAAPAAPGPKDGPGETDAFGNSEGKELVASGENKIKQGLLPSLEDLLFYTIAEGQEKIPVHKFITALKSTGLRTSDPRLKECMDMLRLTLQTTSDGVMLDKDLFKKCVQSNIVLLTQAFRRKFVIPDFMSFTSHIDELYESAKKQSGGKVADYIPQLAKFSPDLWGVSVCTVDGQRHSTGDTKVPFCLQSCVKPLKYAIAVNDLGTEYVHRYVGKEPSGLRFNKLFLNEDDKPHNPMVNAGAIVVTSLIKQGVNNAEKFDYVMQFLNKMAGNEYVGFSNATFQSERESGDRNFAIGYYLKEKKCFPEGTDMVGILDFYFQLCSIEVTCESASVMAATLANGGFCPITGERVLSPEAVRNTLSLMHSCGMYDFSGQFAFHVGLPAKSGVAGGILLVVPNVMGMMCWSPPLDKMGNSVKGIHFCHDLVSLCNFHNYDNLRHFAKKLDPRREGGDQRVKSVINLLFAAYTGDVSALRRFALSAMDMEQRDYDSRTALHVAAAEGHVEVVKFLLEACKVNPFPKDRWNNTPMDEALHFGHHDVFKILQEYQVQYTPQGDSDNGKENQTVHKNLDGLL
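Two-point fluorescence kinetic (t0, 30 min RT) for hKGA; glutamate detected via glutamate oxidase–HRP–Amplex Red. Substrate: 1 mM L-glutamine solution; buffer 45 mM KH2PO4, pH 8.2.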
PGK inhibitor = qHTS Assay to Find Inhibitors of Phosphoglycerate Kinase | PGK/GAPDH coupled, Kinase-Glo luminescence, 60 min | Potency, µM (series often up to 57.5 µM), for inactives: top-dose activity change, negative = inhibition, most hits filed as inhibitors | actives 0.043% (n = 380,000); also: nearly all actives have a fitted effect of over 60% in size
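Recombinant glycosomal PGK reaction used 1,3-bisphosphoglycerate generated in-well by GAPDH (100nM final) in 100mM TEA pH 7.6, 5mM MgCl2, 0.01% Tween-20. After 60 minutes at room temperature, ATP was read by Kinase-Glo Plus luminescence end-point.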
TDP1 block = qHTS Assay for Inhibitors of Tyrosyl-DNA Phosphodiesterase (TDP1); Tyrosyl-DNA phosphodiesterase 1 (Homo sapiens), Q9NUW8; recombinant TDP1, AlphaScreen DNA substrate cleavage; Potency, µM (highest dose often 130 µM), inactives show at the highest dose activity change, negative = inhibition, most hits filed as inhibitors; actives 0.28% (n = 350,000); AID 485290, 2010; also: nearly all actives have a fitted effect of over 40% in size
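Steps: enzyme plus compound, 15 min RT; add biotin/phosphotyrosine-FITC oligonucleotide (15 nM final), react 5 min; add donor/acceptor beads (10 ug/ml final), 10 min; read AlphaScreen. Tdp1 at 1 nM final.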
Starred values were filed as active, the others as inactive; i = inactive; ? = inconclusive; . = not tested or not shown; [ ] = dose if it differs, or a comment. Calls follow the shape of the dose curve; as a rule, active = well fitted curve in the direction sought with a large enough effect; inconclusive = small, poorly fitted or top-dose-only effect, or another doubt; inactive = no such curve, though single readings can be large; an effect the other way counts as inactive or inconclusive. Unless noted, % is scaled to controls: 0 for no effect and ±100 for the full control effect; potency is read from the fitted curve at half-maximal effect.

SMILES	RECQ1 inh	BLM inh	APEX1 inh	GLS inh	PGK inhibitor	TDP1 block
NC(=O)Cc1ccc(Nc2nnc(-c3ccc(O)cc3)c3ccccc23)cc1	-6%	-3%	-2%	11µM*	-4%	-3%
CC(C)(C)OC(=O)NCc1nnc(-c2cc3ccccc3[nH]2)o1	.	.	.	.	.	0%
Oc1ccc(Nc2nc(-c3ccccc3)nc3ccccc23)cc1	.	-6%	-7%	7.9µM*	5%	.
COc1ccc(-c2cc3ccc(O)cc3oc2=O)cc1OC	.	-15%	-23%	-7%	-25%	79µM*
Cc1ccc(NS(=O)(=O)c2ccc3c(c2)CCN(C(=O)C(F)(F)F)C3)cc1C	.	.	.	.	.	0%
O=C(N/N=C/c1ccccc1O)NC12CC3CC(CC(C3)C1)C2	.	-8%	-22%	3%	13%	.
CC(C)c1cc2c(s1)c1cnn(Cc3ccccc3F)c(=O)c1n2C	.	.	.	.	.	-5%
Cc1ccc(C)c(S(=O)(=O)Nc2cc(SCC(=O)O)c(O)c3ccccc23)c1	0%	16µM*	-12%	?	-14%	5%
Cc1ccc(NS(=O)(=O)c2cc3c(cc2F)NC(=O)CC3)cc1C	.	.	.	.	.	0%
CC(O)CNc1nc2c(c(=O)n(Cc3ccc(Cl)cc3)c(=O)n2C)n1C (configuration not stated)	.	-1%	48%	11µM*	0%	9%
CCC(=O)NC(c1ccc(C)s1)c1cc(Cl)c2cccnc2c1O (configuration not stated)	.	.	.	.	.	0%
O=C(C(=Cc1ccc(F)cc1)c1ccccc1)c1ccc(O)cc1	.	.	.	11µM*	-8%	.
CCOC(=O)c1sc(NC(=O)C2CC2)nc1C	-9%	2%	11%	2%	i	3%
CC[N+]1=C(C)C(C)(C)c2cc(C)ccc21	25µM*	-10%	10µM*	12%	-8%	8%
CN1C(=O)N(C)C2=NNC=NC2(O)C1=O (configuration not stated)	-3%	28µM*	13%	.	.	.
O=C1CCc2cc(S(=O)(=O)Nc3cccc(-c4ccccc4)c3)ccc2N1	.	.	.	.	.	2%
Nc1ccc(C(=O)O)c(O)c1 (tested in a mixture with another compound)	-3%	-4%	0%	.	.	20%[56.1 µM]
CCOc1cc(/C=N/NC(=O)N/N=C/c2ccc(O)c(OCC)c2)ccc1O	.	.	.	8.9µM*	11%	.
Nc1cc(-c2ccccc2)c[nH]c1=O	.	.	.	.	.	3%
Nc1ccc2nc(-c3cccc(-c4nc5ccc(N)cc5[nH]4)n3)[nH]c2c1	.	14µM*	-90%	15%	0%	.
COc1cccc(CN2C(=O)C3CCCN3c3ccc(S(=O)(=O)N4CCOCC4)cc32)c1 (configuration not stated)	28µM*	-4%	15%	.	.	4%
O=C(NCCc1ccccc1)c1ccc2nc(-c3ccco3)c(-c3ccco3)nc2c1	?	7.1µM*	?	-11%	-8%	-2%
Cc1cc[n+](-c2[nH]c(=O)sc2/C=N/N=C(\[O-])c2ccncc2)cc1	.	-10%	7%	6%	-6%	40µM*
Cc1nc(N=Nc2cc(S(=O)(=O)O)ccc2S(=O)(=O)O)c(COP(=O)(O)O)c(C=O)c1O	-30%	88%	16µM*	.	.	5µM*
COc1cc(/C=C2\SC(=S)N(C(Cc3ccccc3)C(=O)O)C2=O)ccc1O (configuration not stated)	25µM*	-20%	?	-4%	-13%	3%
SMILES	RECQ1 inh	BLM inh	APEX1 inh	GLS inh	PGK inhibitor	TDP1 block
O=C(c1ccccc1O)N(Cc1ccco1)Cc1cccs1	.	.	.	.	.	0%
CCN1CCC[C@@H]1CNC(=O)c1cc(S(=O)(=O)CC)ccc1OC	.	.	.	-3%	.	.
COc1cc(O)c(C(=O)c2ccccc2)cc1O	?	2%	1%	.	.	4%
Cc1ccc(/C=C/c2nc3sc(C(=O)O)c(C)c3c(=O)[nH]2)cc1[N+](=O)[O-]	.	-9%	8.4µM*	?	i	11µM*
Cc1ccc(NCN2C(=O)C3C4C=CC(C4)C3C2=O)cc1 (configuration not stated)	i	2%	3%	?	7%	4%
O=C(Nc1ccc(Cc2ccc(NC(=O)C3CC3)c(O)c2)cc1O)C1CC1	-3%	-11%	-2%	-1%	6%	0%
CCOc1ccccc1NC(=O)c1ccc(OCC)c([N+](=O)[O-])c1	0%	-1%	2%	16%	0%	6%
Cc1ccc2cc(C)c3nnc(SCC(=O)NCc4ccco4)n3c2c1	i	-8%	?	-15%	-23%	50µM*
O=C(/C=C/c1ccc(I)cc1)c1ccc(B(O)O)cc1	-22%	-16%	-6%	.	.	7%
CC12C=CC(=O)C=C1CCC1C2C(O)CC2(C)C1CCC2(O)C(=O)COC(=O)CCC(=O)O (configuration not stated)	.	.	.	-5%	.	.
O=C1c2cc(CO)cc(O)c2C(=O)c2c(O[C@@H]3OC(CO)[C@@H](O)[C@@H](O)[C@@H]3O)cccc21 (some centres not stated)	.	.	.	-10%	-4%	.
CCCCSc1nc2c(cc1C#N)CCC2	-2%	-8%	-1%	0%	7%	1%
CN(Cc1ccc(C(C)(C)C)cc1)c1cccc2ccccc12	.	.	.	-2%	.	.
O=C(O)/C=C/c1cc(F)c(S(=O)(=O)N2CCN(S(=O)(=O)c3ccc4c(c3)OCCO4)CC2)cc1F	.	.	.	.	.	50µM*

High-throughput results (PubChem)
